Screens (PubChem BioAssay)
An excerpt weighted towards active compounds, which were near 3.8% of everything screened.
HEK293 cAMP cs – qHTS Assay for Agonists of the Thyroid Stimulating Hormone Receptor: Activators of Intracellular cAMP Concentrations in Parental HEK 293. parental HEK293 CNG cAMP sensor, membrane potential fluorescence. Potency, µM (top dose mostly 57.1 µM), for inactives: at the top dose activation, actives largely listed as activators. 73,000 compounds, 2.5% hits. AID 938, 2007; further: potency means the concentration at half of the fitted maximal effect; % of control where 0% means no effect; nearly all actives have a fitted effect of over 55% in size
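Parental HEK 293 cells stably expressing a cAMP-gated CNG channel were loaded with membrane potential dye containing 100 uM RO 20-1724 for 60 min. Compound added for 30 min; depolarization read as fluorescence intensity at 590 nm.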
GFP derepression – qHTS Assay for Epigenetic Modulators. Potency, µM (top dose mostly 46.1 µM), for the others: top-dose GFP derepression (activation). mouse C127i GFP locus derepression, cytometry, 30 h. 68,000 compounds, 0.09% hits; further: % of control where 0% means no effect
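Derepression screen: silenced CMV-GFP reporter in murine C127i cells, 30 h compound incubation at 37 C, washed cells imaged by laser-scanning cytometer to enumerate GFP-expressing objects of 20 to 120 um.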
ERK AVP block – qHTS Assay for Inhibitors of the ERK Signaling Pathway using a Homogeneous Screening Assay; HEK293-V1b, vasopressin-stimulated pERK AlphaScreen; Potency, µM (top dose mostly 57.5 µM), for inactives: at the highest dose activity, negative = inhibition, actives largely listed as inhibitors; 72,000 compounds, 0.99% hits; AID 995, 2007; further: potency means the concentration at half of the fitted maximal effect; on the % scale 0 is the no-effect control and ±100 the full control effect; nearly all actives have a fitted effect of over 55% in size
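HEK293 cells stably expressing V1b receptor, preincubated 30 min at 37 °C with compound, then stimulated 5 min with 25 nM vasopressin. Phospho-ERK by AlphaScreen SureFire after 5 h RT; normalized to DMSO and vasopressin; AC50 by Hill fit.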
Ub-GFP proteasome – Ubiquitin-GFP Assay; Ubiquitin-GFP reporter cells, proteasome inhibition, GFP fluorescence; response scale: untreated = 0%, 10 µM MG-132 = 100%; Potency, µM (titrated, usually from 45.9 µM), without a hit: at the highest dose activation (GFP accumulation), hits mostly activators; 67,000 tested, under 10 active; active means well fitted activation curve with a large enough effect, not every such curve was filed as active; inconclusive means small, poorly fitted or top-dose-only effect, or another doubt; inactive means no such curve, though single readings can be large or run the other way; further: potency means the concentration at half of the fitted maximal effect
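GFP accumulation read-out: laser plate cytometry counting ubiquitin(G76V)-GFP-expressing U2OS cells after 4 hr compound exposure at 37 °C. Titrations spanned 46 uM to 2.9 nM; 0% = basal, 100% = 10 uM MG-132; concentration-response curves fitted.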
HBB splicing – qHTS Assay for Modulators of Hemoglobin Beta Chain Splicing; AID 925, 2007; Potency, µM (series often up to 46.1 µM), inactives show top-dose activation, actives largely listed as activators; 65,000 compounds, 0.06% hits; HBB splicing reporter cell assay, activation; EGFP reporter with mutant IVS2-654 intron; response scale: normalised to 500 nM splice-correcting PNA; further: potency means the concentration at half of the fitted maximal effect; 0% is about no effect
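HeLa cells stably expressing EGFP interrupted by mutant beta-globin intron 2 (IVS2-654), 500/well in 2% FCS. Treated with compound for 2 days at 37C. Splicing correction scored as total well GFP intensity (488 nm excitation, 500-520 nm emission); 500 nM antisense PNA served as control.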
TSHR ag – qHTS Assay for Agonists of the Thyroid Stimulating Hormone Receptor; Thyrotropin receptor (Homo sapiens), P16473; HEK293-CNG-TSHR cells (CNG channel as cAMP sensor), membrane potential dye, cAMP; Potency, µM (titrated, usually from 57.1 µM), without a hit: at the highest dose activation, actives largely listed as activators; 73,000 compounds, 0.48% hits; AID 926, 2007; active means well fitted activation curve with a large enough effect in the main read-out, with a control signal flat, not every such curve was filed as active; inconclusive means small, poorly fitted or top-dose-only effect, or a change in a side signal; inactive means no such curve, though single readings can be large or run the other way; % of control where 0% means no effect;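 further: the control signal comes from parental cells without the receptor; potency means the concentration at half of the fitted maximal effect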
Target sequence (P16473 whole entry, looked up): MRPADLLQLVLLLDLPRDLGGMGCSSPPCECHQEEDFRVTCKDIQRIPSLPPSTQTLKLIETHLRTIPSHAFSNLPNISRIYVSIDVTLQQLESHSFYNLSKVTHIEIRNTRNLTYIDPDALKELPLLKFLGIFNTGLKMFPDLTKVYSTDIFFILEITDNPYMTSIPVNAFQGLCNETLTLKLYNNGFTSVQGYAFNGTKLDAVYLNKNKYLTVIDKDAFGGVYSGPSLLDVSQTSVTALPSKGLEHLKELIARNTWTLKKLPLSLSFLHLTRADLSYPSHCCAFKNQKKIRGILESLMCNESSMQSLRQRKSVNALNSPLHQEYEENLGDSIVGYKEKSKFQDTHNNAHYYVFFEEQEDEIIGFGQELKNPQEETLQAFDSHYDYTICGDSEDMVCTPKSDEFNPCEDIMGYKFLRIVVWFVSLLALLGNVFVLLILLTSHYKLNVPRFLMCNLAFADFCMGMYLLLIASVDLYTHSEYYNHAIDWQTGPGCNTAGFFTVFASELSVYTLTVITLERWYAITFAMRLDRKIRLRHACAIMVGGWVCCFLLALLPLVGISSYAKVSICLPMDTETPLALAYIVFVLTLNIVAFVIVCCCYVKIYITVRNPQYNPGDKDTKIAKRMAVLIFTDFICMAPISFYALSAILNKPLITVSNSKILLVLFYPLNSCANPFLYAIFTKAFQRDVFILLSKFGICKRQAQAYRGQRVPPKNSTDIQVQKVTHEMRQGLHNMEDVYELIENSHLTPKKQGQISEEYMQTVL
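HEK 293 cells stably expressing TSHR and a modified CNG channel, with CNG-only parental cells as counterscreen, were preloaded 60 min at room temperature with membrane potential dye containing 100 uM RO 20-1724. Compound exposure was 30 min, and depolarization was read as fluorescence at 590 nm.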
* = called active by the depositor; ? = inconclusive; . = not tested or not shown; ! = a repeat was not active; [ ] = dose if it differs, or a comment. Unless noted, the call rests on the fitted dose curve; in most records, active means well fitted curve in the direction sought with a large enough effect; inconclusive means small, poorly fitted or top-dose-only effect, or another doubt; inactive means no such curve, though single readings can be large; an effect the other way counts as inactive or inconclusive.

SMILES | HEK293 cAMP cs | GFP derepression | ERK AVP block | Ub-GFP proteasome | HBB splicing | TSHR ag
Cc1cccn2c(=O)c(/C=N/O)c(N3CCCCC3)nc12 | 16µM* | 0% | -5% | 12% | 1% | ?
CCOC(=O)c1cnn(-c2nc(-c3ccccc3)nc3c2COC(C)(C)C3)c1N | 21% | 0% | -12% | -7% | 2% | 25µM*
CCCOc1nc2c(c(=O)n(C)c(=O)n2C)n1Cc1cccc2ccccc12 | 32µM* | 4% | ? | 4% | 3%[57.5 µM] | ?
O=[N+]([O-])c1cccc2c[nH]nc12 | 11% | -1% | -9% | -7% | . | .
O=C(NC1c2ccccc2-c2ccccc21)N1CCCCC1 | 3.2µM* | 0% | -11% | 23%[9.17 µM] | -1%[0.0738 µM] | ?
C[C@@]12CC[C@H]3[C@H](CC=C4C[C@@H](O)CC[C@@]43C)[C@@H]1CC[C@@H]2N(CCO)CCO | -12%[11.4 µM] | 2%[9.22 µM] | 0%[11.5 µM] | -8%[9.17 µM] | 0%[9.22 µM] | 0%[11.4 µM]
CC(C)C(c1nnnn1Cc1ccco1)N1CCN(c2nc3ccccc3s2)CC1 (stereo not given) | 27% | -2% | 2µM* | -2% | 0% | .
CC1CCC2(OC1)OC1CC3C4CC[C@@H]5CC(O)CC[C@@]5(C)C4CC(=O)[C@]3(C)C1C2C (stereo not given in full) | . | . | 6% | . | . | .
COC(=O)[C@@]1(Cc2ccccc2)[C@H]2c3cc(C(=O)N4CCCC4)n(Cc4ccc(C(F)(F)F)nc4)c3C[C@H]2CN1C(=O)c1ccccc1 | 1.6µM* | . | 2% | . | 0% | ?
C[C@H]1C[C@@H]2[C@H]3CCC4=CC(=O)C=C[C@@]4(C)[C@]3(Cl)[C@@H](Cl)C[C@]2(C)[C@]1(O)C(=O)COP(=O)(O)O | 6%[11.4 µM] | 0%[9.22 µM] | . | -1%[9.17 µM] | -2%[9.22 µM] | 0%[11.4 µM]
COCCn1c(=O)c(C)nc2cnc(N3CCN(C)CC3)nc21 | 27% | 2%[9.22 µM] | -7% | 1% | 1% | .
O=c1oc(-c2ccco2)nc2c1cnn2-c1ccccc1 | 25% | 0% | 18% | 1% | . | 9%
CCOc1ccccc1NC(=O)c1ccccc1-c1nc(-c2ccccc2OC)no1 | 20µM* | 0% | -6% | 30% | -1% | ?
COc1ccccc1-c1ccc2ncnc(NCc3cnc(C)cn3)c2c1 | 25µM* | -3%[9.22 µM] | 20µM* | -2% | 0% | ?
CCc1cc(C(=O)OC)c(NC(=O)CC2NCCNC2=O)s1 (stereo not given) | -1% | -4% | -19% | 10% | 1% | 5%
COc1ccc(C2c3c(-c4cc(Cl)c(C)cc4O)n[nH]c3C(=O)N2Cc2cccnc2)cc1OC (stereo not given) | 9% | 0% | ? | -5% | -2%[57.5 µM] | 7.9µM*
O=C(NCCO[N+](=O)[O-])c1cccnc1 | -7% | 0% | 11% | -2% | . | 2%
CCN(CC)S(=O)(=O)c1ccc(N2CCCC2)c(C(=O)OCC(=O)/C(C#N)=C(\C)N)c1 | 15% | -1% | -20% | -4% | -1% | 25µM*
COc1cccc(-c2nnc(SCC(=O)OC(C)C)n2Cc2ccco2)c1 | 16µM* | -2% | 8% | . | -2%[0.369 µM] | ?
CN(C)c1ccc(N=NS(=O)(=O)O)cc1 | 10µM* | . | -13% | . | -1% | ?
COc1ccc(-c2nc(C#N)c(NCc3ccc(F)cc3)o2)cc1OC | -4% | 3% | 25µM* | -1% | 8%[0.369 µM] | 8%
C#CCCCO/N=C1/[C@H]2O[C@@H]2[C@@H](O)[C@H]2[C@H]1CCn1c(=O)n([C@@H](CC)c3ccccc3)c(=O)n12 | -4%[11.4 µM] | . | 19%[11.5 µM] | . | 2%[9.22 µM] | -6%[11.4 µM]
C(=N\c1c(-c2ccccc2)nc2n1CCS2)/c1ccccc1 | -5% | -2% | 20µM* | 0% | 0% | -29%
COc1ccc(C(c2nnnn2C2CCCC2)N2CCc3ccccc3C2)cc1OC (stereo not given) | 7.9µM* | -3% | 10% | 1% | . | ?
S=C1NCN2CCN(CC2)CNC(=S)C(=S)NCN2CCN(CC2)CNC1=S | -8%[11.4 µM] | 6%[9.22 µM] | 5%[11.5 µM] | -4%[9.17 µM] | 1%[9.22 µM] | 1%[11.4 µM]
SMILES | HEK293 cAMP cs | GFP derepression | ERK AVP block | Ub-GFP proteasome | HBB splicing | TSHR ag
CN(C)c1ncc2nc(CCc3ccccc3)c(=O)n(C[C@H]3CCCO3)c2n1 | ? | 0%[9.22 µM] | -9% | 3% | 0% | ?
Cc1ccc2c(c1)N(CC(=O)c1cccc(Cl)c1)C(=O)C(C)O2 (stereo not given) | 20µM* | -2% | -1% | -3% | . | ?
Nc1ncnc2c1ncn2[C@@H]1O[C@H](COP(=O)(O)OP(=O)(O)O)[C@@H](O)[C@H]1O | . | . | -20% | . | . | .
CCOC(=O)c1sc(NC(=O)CSc2nnc(C)s2)c(C(=O)OCC)c1C | 13µM* | -2% | 0% | -5% | . | ?
C[n+]1cc2c3c(ccc2c2ccc4cc5c(cc4c21)OCO5)OCO3 | -32%[25.6 µM] | 0%[20.6 µM] | 25µM*! | 4%[20.5 µM] | 0%[20.6 µM] | ?
Cc1ccc(-n2nnnc2SCC(=O)Nc2ccccc2N2CCCCC2)cc1C | 3.2µM* | 0% | -1% | -1% | . | ?
CN(C)S(=O)(=O)c1cc(C(=O)NCCCn2ccc3ccccc32)ccc1Cl | 25µM* | 0% | ? | -3% | 0%[57.5 µM] | ?
COC(=O)[C@@H]1C[C@H]1[C@@H](NC(=O)c1cc(C)nn1C)c1ccccc1 | 24% | . | -30% | . | 4% | 6%
CC(C)OC(=O)CSc1nnc(-c2cnccn2)n1Cc1ccco1 | 9% | -3% | -7% | -13% | 2% | 19%
c1ccc(CNc2ccnc(-c3cccnc3)n2)cc1 | 25% | 0%[9.22 µM] | -25% | 1% | 0% | 13%
O=C1CC(O)(C(F)(F)F)Oc2c1ccc1ccccc21 (stereo not given) | ? | 4% | 16µM* | -4% | -1%[9.22 µM] | ?
CCC1=C2CC[C@H]3C(=O)N(CC(=O)OC)C(=O)[C@H]3[C@H]2[C@@]2(C)C(=O)N(CC3CC3)C(=O)N2C1=O | . | . | -13% | . | . | .
CCN(CC)S(=O)(=O)c1cccc(-c2nnc(SCCOc3ccccc3C)o2)c1 | 16µM* | 1% | 44% | 0% | -3% | ?
CCN(CC)c1ccc2c(Cl)c(Br)c(=O)oc2c1 | ? | 10µM* | 5% | ? | . | ?
CCCCNC(=O)C(c1ccc(OCC(=O)OC)c(C(=O)OC)c1)N(CCc1ccccn1)C(=O)CCCCCN1C(=O)NC(c2ccc(-c3ccccc3)cc2)C(C(=O)OCc2ccccc2)=C1C (stereo not given) | 11% | . | -1% | . | -1% | -5%
O=C(OCC(=O)N1CCN(C(=O)c2ccco2)CC1)c1cc(-c2ccccc2)nc2ccccc12 | 17% | 4% | 20µM* | 3% | -4% | -8%
